Screening data from PubChem BioAssay.
LmPK inh: qHTS Assay for Inhibitors of Leishmania Mexicana Pyruvate Kinase (LmPK); purified LmPK, Kinase-Glo ATP luminescence, 1 h; Potency, µM (top dose mostly 57.5 µM), for the others: at the top dose activity change, negative = inhibition, usual class: inhibitors; 290,000 compounds, 0.37% hits; AID 1721, 2009; note: potency is the fitted concentration of half-maximal effect; % is set by controls: 0 for no effect and ±100 for the full control effect
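qHTS format; LmPK 0.1 nM; substrates PEP 0.5 mM and ADP 0.1 mM. One-hour room-temperature incubation, then coupled luciferase luminescence; 0.5 nM enzyme wells mark activation.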
Shiga inhibitor: A qHTS for Small Molecule Inhibitors of Shiga Toxin; Vero cells, Shiga toxin protein synthesis inhibition reporter; inhibition, % at 38.7 µM; 290,000 compounds, 9.2% hits; in the data active = inhibition mostly above about 28%, no sharp cut-off; inactive = mostly below about 43%; note: 0% is about no effect
Tb PYK inh: qHTS of Trypanosoma Brucei Inhibitors; TbPYK enzyme, Kinase-Glo Plus ATP luminescence, 45 min; Potency, µM (titrated, usually from 76.8 µM), for inactives: top-dose activity, negative = inhibition, hits mostly inhibitors; 410,000 compounds, 0.12% hits; note: potency is the fitted concentration of half-maximal effect; % is set by controls: 0 for no effect and ±100 for the full control effect; nearly all actives have a fitted effect of over 50% in size
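Screened from lowest to highest concentration, compounds were pinned into TbPYK/substrate mixtures, and ADP (130 uM final) was added. Plates sat at room temperature for 45 min prior to Kinase-Glo Plus detection by luminescence.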
Giardia FBPA inh-1: qHTS Assay for Inhibitors of Fructose-1,6-bisphosphate Aldolase from Giardia Lamblia. 290,000 compounds, 0.71% hits. Potency, µM (titrated, usually from 59.6 µM), inactives show at the top dose activity, negative = inhibition, actives largely listed as inhibitors. AID 2451, 2010. purified Giardia FBPA. A8B2U2; note: potency is the fitted concentration of half-maximal effect; % is set by controls: 0 for no effect and ±100 for the full control effect; nearly all actives have a fitted effect of over 55% in size
Target sequence (A8B2U2 whole entry, looked up): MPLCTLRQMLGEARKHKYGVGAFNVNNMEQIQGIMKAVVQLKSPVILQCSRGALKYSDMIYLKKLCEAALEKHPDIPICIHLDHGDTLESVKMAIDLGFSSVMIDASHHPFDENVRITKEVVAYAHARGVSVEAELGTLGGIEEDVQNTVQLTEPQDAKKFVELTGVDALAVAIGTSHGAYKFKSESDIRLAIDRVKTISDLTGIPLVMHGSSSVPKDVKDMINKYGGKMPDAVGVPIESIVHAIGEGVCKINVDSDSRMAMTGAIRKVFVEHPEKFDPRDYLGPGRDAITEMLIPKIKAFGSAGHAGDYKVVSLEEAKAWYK
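40 nM FBPA preincubated 10 min at RT with compound (up to 57.5 uM final), then substrate plus GAPDH/TPI/NAD/arsenate coupling and diaphorase/resazurin added. Fluorescence read after 20 min at RT, 525/598 nm.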
RE007 growth inh: qHTS Assay for Inhibitors of the HIV-1 protein Vpr | S. pombe RE007 Vpr strain, BacTiter-Glo ATP luminescence, 24 h | Potency, µM (doses to about 92.2 µM), inactives show at the top dose activity change, negative = less growth, actives largely listed as inhibitors | 360,000 compounds, 0.21% hits | AID 651644, 2012; active = well fitted falling curve with a large enough effect; inconclusive = small, poorly fitted or top-dose-only effect; inactive = no such curve, though single readings can be large or run the other way; note: potency is the fitted concentration of half-maximal effect; % is set by controls: 0 for no effect and ±100 for the full control effect; nearly all actives have a fitted effect of over 50% in size
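Fission yeast strain RE007, carrying one chromosomally integrated HIV-1 vpr copy, was seeded at OD 0.01 in PMG+AL medium with 23 nL pinned compound. After 24 h at 30 °C and 99% humidity, viability was read by BacTiter-Glo luminescence.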
CHX counter: Cycloheximide Counterscreen for Small Molecule Inhibitors of Shiga Toxin; AID 2314, 2010; cell reporter, cycloheximide protein synthesis inhibition counterscreen; max response, %; 300,000 compounds, 12% hits; in the data active = max response mostly above about 13%, no sharp cut-off; inactive = mostly below about 14%; note: read at 38.3 µM for the half of the compounds with a filed dose; 0% is about no effect
Giardia growth: qHTS Assay for Inhibitors of Fructose-1,6-bisphosphate Aldolase from Giardia Lamblia: Giardia lamblia growth inhibition; Giardia lamblia trophozoite growth inhibition; Potency, µM (series often up to 57.5 µM), inactives show at the top dose activity change, negative = inhibition, most hits filed as inhibitors; 1,500 compounds, 5% hits; shares compounds with Giardia FBPA inh-1; AID 2785, 2010;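 note: potency is the fitted concentration of half-maximal effect; trophozoites exposed to compound for 48 h at 37 °C; % is set by controls: 0 for no effect and ±100 for the full control effect; nearly all actives have a fitted effect of over 70% in size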
Mammal cell tox: qHTS Assay for Inhibitors of Fructose-1,6-bisphosphate Aldolase from Giardia Lamblia: Mammalian cellular toxicity; shares compounds with Giardia FBPA inh-1; mammalian cell viability counter-screen, qHTS; Potency, µM (doses to about 57.5 µM), for inactives: at the highest dose viability change, negative = toxicity, usual class: inhibitors; 1,500 compounds, 4% hits;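 note: Chinese hamster ovary cells used as mammalian cytotoxicity surrogate; viability measured as cellular ATP by luminescence; potency is the fitted concentration of half-maximal effect; compound exposure lasted 48 h before reading; % is set by controls: 0 for no effect and ±100 for the full control effect; nearly all actives have a fitted effect of over 60% in size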
Giardia FBPA inh-2: qHTS Assay for Inhibitors of Fructose-1,6-bisphosphate Aldolase from Giardia Lamblia: Primary screen confirmation. shares compounds with Giardia FBPA inh-1. purified Giardia aldolase enzyme activity, qHTS. Potency, µM (doses to about 57.5 µM), for the others: top-dose activity change, negative = inhibition, most hits filed as inhibitors. 1,500 compounds, 5% hits; note: potency is the fitted concentration of half-maximal effect; % is set by controls: 0 for no effect and ±100 for the full control effect; nearly all actives have a fitted effect of over 45% in size
Rabbit aldolase: qHTS Assay for Inhibitors of Fructose-1,6-bisphosphate Aldolase from Giardia Lamblia: Rabbit FBPA Selectivity | shares compounds with Giardia FBPA inh-1 | Rabbit muscle FBPA enzyme inhibition, selectivity counter-screen | Potency, µM (top dose mostly 57.5 µM), for inactives: at the highest dose activity, negative = inhibition, actives largely listed as inhibitors | 1,500 compounds, 4% hits; note: potency is the fitted concentration of half-maximal effect; % is set by controls: 0 for no effect and ±100 for the full control effect; nearly all actives have a fitted effect of over 60% in size
Target sequence (P00883 whole entry, looked up): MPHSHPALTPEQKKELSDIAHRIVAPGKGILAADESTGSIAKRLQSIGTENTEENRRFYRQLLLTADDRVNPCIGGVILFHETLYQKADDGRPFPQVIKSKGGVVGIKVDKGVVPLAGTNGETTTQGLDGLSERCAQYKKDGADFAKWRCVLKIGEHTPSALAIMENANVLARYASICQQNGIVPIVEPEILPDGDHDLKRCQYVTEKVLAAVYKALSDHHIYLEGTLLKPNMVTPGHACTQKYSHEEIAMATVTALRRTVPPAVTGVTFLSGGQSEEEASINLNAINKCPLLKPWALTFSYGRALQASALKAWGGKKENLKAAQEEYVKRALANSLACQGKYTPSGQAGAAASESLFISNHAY
GAPDH coupling: qHTS Assay for Inhibitors of Fructose-1,6-bisphosphate Aldolase from Giardia Lamblia: Coupling assay counterscreen confirmation. 1,500 compounds, 6% hits. Potency, µM (titrated, usually from 57.5 µM), for inactives: top-dose activity change, negative = inhibition, hits mostly inhibitors. GAPDH coupling enzyme counterscreen, biochemical, qHTS. shares compounds with Giardia FBPA inh-1. AID 2795, 2010; note: potency is the fitted concentration of half-maximal effect; % is set by controls: 0 for no effect and ±100 for the full control effect; nearly all actives have a fitted effect of over 55% in size
* = called active by the depositor; ? = inconclusive; / = not tested or not shown; ! = not active in a repeat; [ ] = remark or other dose. This excerpt belongs to a sample that is enriched for hits. Unless noted, calls come from the whole dose curve; as a rule, active = well fitted curve in the direction sought with a large enough effect; inconclusive = small, poorly fitted or top-dose-only effect, or another doubt; inactive = no such curve, though single readings can be large; an effect the other way counts as inactive or inconclusive.

SMILES	LmPK inh	Shiga inhibitor	Tb PYK inh	Giardia FBPA inh-1	RE007 growth inh	CHX counter	Giardia growth	Mammal cell tox	Giardia FBPA inh-2	Rabbit aldolase	GAPDH coupling
CCOC(=O)c1c(C)c(-c2ccccc2)n(CC(=O)NCCc2cccc(C)c2)c1C	/	/	-1%	/	/	/	/	/	/	/	/
CC1=C(C(=O)Nc2ccccc2)C(C(C)C)n2nc(SCc3ccccc3C)nc2N1 (stereo not given)	/	/	-1%	/	/	/	/	/	/	/	/
Cc1ccc(C(=O)Nc2ccc(S(=O)(=O)Nc3ncccn3)cc2)cc1[N+](=O)[O-]	-4%	-6	4%	25µM*	3%	-1	-14%[10.4 µM]	3%	-7%	7%	-17%
O=C(NNC(=O)c1ccc(Cl)cc1Cl)c1cnccn1	3%	28	6%	20µM*	-6%	12	8.9µM*	-8%	-5%	5%	-1%
COc1cc(/C=C2\SC(c3ccc(C)cc3)=NC2=O)ccc1O	28µM*	52*	?	18µM*	-12%	23*	26%	-3%	?	-30%	-1%
Cc1ccc(-n2nc3ccc(NC(=O)c4oc5ccc(C)cc5c4C)cc3n2)cc1	/	/	0%	/	/	/	/	/	/	/	/
O=C(Nc1ccc2nc(SCC(=O)N3CCCC3)sc2c1)c1cccc(Br)c1	/	/	0%	/	/	/	/	/	/	/	/
O=C(NC(=S)N1CCCCC1)c1csc([N+](=O)[O-])c1	-27%	8	-18%	13µM*	-3%	-2	1µM*	-3%	-2%	5%	10%
Cc1cccc(NC(=S)Nn2cnnc2)c1C	-2%	2	-6%	7.9µM*	-2%	38*	?	5%	7%	3%	17%
O=[N+]([O-])c1ccc(N/N=C/c2ccc[nH]2)cc1	-23%	66*	-4%	18µM*	0%	84*	0%[10.4 µM]	1%	-26%	-18%	?
CCNC(=S)NS(=O)(=O)c1ccc(CC)cc1	0%	-20	1%	6.3µM*	-12%	-1	3%[10.4 µM]	5%	9%	4%	20%
COc1ccccc1C(=O)O/N=C(\c1ccccc1)c1ccncc1	8%	5	-2%	1%	-5%	0	/	/	/	/	/
CCN(CCNCC(O)COc1ccccc1C(C)C)c1cccc(C)c1 (stereo not given)	-6%	-7	19%	22µM*	2%	-4	12%	-26%	-5%	0%	-16%
CN1CCN(C(=S)NC(=O)c2cccc([N+](=O)[O-])c2)CC1	1%	11	5%	1.8µM*	-4%	-1	-22%[38.3 µM]	-16%	-5%	0%	-1%
COc1cc(C(=O)Nc2ccc(NC(C)=O)cc2)ccc1OCc1ccccc1	-7%	-9	2%	1%	-2%	9	/	/	/	/	/
CC(=O)c1ccc(OC(=O)c2ccc(-n3nc(C)cc3C)cc2)cc1	-1%	30	0%	0%	-3%	2	/	/	/	/	/
O=c1oc2ccccc2cc1-c1cn2cc(Cc3ccc(Br)cc3)sc2n1	/	/	1%	/	/	/	/	/	/	/	/
Cc1ccc(C)c(CSc2nnc(-c3ccccn3)n2N)c1	5%	11	1%	2%	0%	0	/	/	/	/	/
Cc1[nH]c2ccccc2c(=O)c1C(=O)/C=C/c1ccccc1	-1%	-25	0%	-5%	-10%	-2	/	/	/	/	/
CC(C)n1c(=S)[nH]c2c1c(=O)[nH]c(=O)n2C	-22%	34	?	16µM*	10%	-5	-7%[10.4 µM]	-6%	-3%	-18%	6%
COc1ccc(CNC2CCSc3ccccc32)cc1OC (stereo not given)	-4%	-3	32%	28µM*	-19%	1	8%[10.4 µM]	25%	1%	4%	3%
O=C(NC(=S)Nc1ncc(Br)cc1Br)c1ccccc1	2%	94*	0%	6.3µM*	-6%	35*	9%[38.3 µM]	-24%	0%	23%	-3%
NC(=O)CN(C/C=C/c1ccccc1)C/C=C/c1ccccc1	2%	-6	16%	28µM*	-9%	1	-11%	3%	-1%	2%	6%
COC(=O)c1sc(NC(=S)NC(=O)c2cccc(Br)c2)nc1C	-6%	70*	1%	11µM*	-8%	34*	53%	-1%	8%	5%	19%
COc1ccc(NC(=O)CC(NCc2ccccn2)C(=O)O)cc1 (stereo not given)	0%	7	0%	11µM*	15%	2	20%	10%	14%	-12%	-11%
CC1(C)C2CCC(C2)C1(C)NC(=O)CN1CCN(Cc2ccccc2)CC1 (stereo not given)	1%	-10	-1%	16µM*	-6%	-5	0%[10.4 µM]	3%	-4%	4%	-9%
O=C(C1=NN[C@@H]2C(=O)N(c3cccc(F)c3)C(=O)[C@H]12)c1cnccn1	1%	-3	4%	16µM*	2%	-1	?	-9%	0%	6%	10%
O=C(CSCCO)Nc1cccc([N+](=O)[O-])c1	-5%	-15	6%	9%	6%	10	/	/	/	/	/
